{
  "source": "the supplement of paper PMC10037445",
  "key": {"RAW-Dual [1]": {"system": "RAW-Dual", "assay": "NF-kB SEAP reporter activity, fold change vs agonist alone; higher = enhanced NF-kB activity", "in_short": "(§1)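 RAW-Dual macrophages (50,000 cells/well in DMEM, 384-well plates) received 50 nL of library stock by pin tool, then a PRR agonist 1 h later, and were kept at 37 °C, 5% CO2. After 20 hours, supernatant was read for IRF by QuantiLuc luminescence and for NF-κB by QuantiBlue absorbance at 620 nm. Reporter activity is fold change over agonist-alone wells. Cytotoxic wells had IncuCyte confluency below 70% of agonist controls in both mask sets.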"}, "RAW-Dual [2]": {"system": "RAW-Dual", "assay": "NF-kB SEAP reporter activity, fold change vs agonist alone; cytotoxicity flag (confluency mask): cytotoxic (confluency <70% of control); higher = enhanced NF-kB activity", "in_short": "as §1"}, "RAW-Dual [3]": {"system": "RAW-Dual", "assay": "NF-kB SEAP reporter activity, fold change vs agonist alone; cytotoxicity flag (confluency mask): not cytotoxic; higher = enhanced NF-kB activity", "in_short": "as §1"}, "[4]": {"conditions": "library stock concentration (final ~1000-fold dilution): 10 mM, cytotoxicity flag (confluency mask): cytotoxic (confluency <70% of control), agonist: Imiquimod (TLR7) […]"}, "[5]": {"conditions": "library stock concentration (final ~1000-fold dilution): 10 mM, cytotoxicity flag (confluency mask): cytotoxic (confluency <70% of control), agonist: MPLA (TLR4) […]"}, "[6]": {"conditions": "agonist: ODN 1826 (TLR9) 0.5 ug/mL"}, "[7]": {"conditions": "agonist: Pam2CSK4 (TLR2/6) 0.1 ug/mL"}, "[8]": {"conditions": "agonist: Pam3CSK4 (TLR2/1) 0.1 ug/mL"}, "[9]": {"conditions": "library stock concentration (final ~1000-fold dilution): 10 mM, cytotoxicity flag (confluency mask): not cytotoxic, agonist: Imiquimod (TLR7) […]"}, "[10]": {"conditions": "library stock concentration (final ~1000-fold dilution): 10 mM, cytotoxicity flag (confluency mask): not cytotoxic, agonist: MPLA (TLR4) […]"}},
  "note": "Where “and” joins values, the source holds several entries; their conditions need not be identical. Equal values may be shown once. The full ranking holds about 2,900 compounds; the median of “NF-kB SEAP reporter activity, fold change vs agonist alone” is about 0.99, and the highest 2% start at about 2.6. Only a selection was taken, and the highest values are over-represented in it overall.",
  "data": [
    {"compound": "Cc1cncc(CN2CCC(=C3c4ccc(Cl)cc4CCc4cccnc43)CC2)c1.O=C(O)/C=C/C(=O)O", "values": [
      {"measurement": "NF-kB SEAP reporter activity", "setting": "RAW-Dual [1]; [4]", "result": 1.02},
      {"measurement": "NF-kB SEAP reporter activity", "setting": "RAW-Dual [1]; [5]", "result": 0.719}
    ]},
    {"compound": "Cc1cncc(CN2CCC(=C3c4ccc(Cl)cc4CCc4cccnc43)CC2)c1.O=C(O)/C=C/C(=O)O", "note": "(library stock concentration (final ~1000-fold dilution): 10 mM)", "values": [
      {"measurement": "NF-kB SEAP reporter activity", "setting": "RAW-Dual [2]; agonist: LPS (TLR4) 0.1 ug/mL", "result": 0.652},
      {"measurement": "NF-kB SEAP reporter activity", "setting": "RAW-Dual [2]; [6]", "result": 0.37},
      {"measurement": "NF-kB SEAP reporter activity", "setting": "RAW-Dual [2]; [7]", "result": 0.456},
      {"measurement": "NF-kB SEAP reporter activity", "setting": "RAW-Dual [2]; [8]", "result": 0.408}
    ]},
    {"compound": "CCC1OC(=O)C(C)C(OC2CC(C)(OC)C(O)C(C)O2)C(C)C(OC2OC(C)CC(N(C)C)C2O)C(C)(O)CC(C)CN(C)C(C)C(O)C1(C)O.O.O", "note": "(stereo unspecified) (library stock concentration (final ~1000-fold dilution): 10 mM)", "values": [
      {"measurement": "NF-kB SEAP reporter activity", "setting": "RAW-Dual [3]; agonist: LPS (TLR4) 0.1 ug/mL", "result": 1.49},
      {"measurement": "NF-kB SEAP reporter activity", "setting": "RAW-Dual [3]; [6]", "result": 0.371},
      {"measurement": "NF-kB SEAP reporter activity", "setting": "RAW-Dual [3]; [7]", "result": 0.896},
      {"measurement": "NF-kB SEAP reporter activity", "setting": "RAW-Dual [3]; [8]", "result": 0.978}
    ]},
    {"compound": "CCC1OC(=O)C(C)C(OC2CC(C)(OC)C(O)C(C)O2)C(C)C(OC2OC(C)CC(N(C)C)C2O)C(C)(O)CC(C)CN(C)C(C)C(O)C1(C)O.O.O", "note": "(stereo unspecified)", "values": [
      {"measurement": "NF-kB SEAP reporter activity", "setting": "RAW-Dual [1]; [9]", "result": 0.506},
      {"measurement": "NF-kB SEAP reporter activity", "setting": "RAW-Dual [1]; [10]", "result": 1.46}
    ]},
    {"compound": "COc1cc(OC)cc(N(CCNC(C)C)c2ccc3ncc(-c4cnn(C)c4)nc3c2)c1", "note": "(library stock concentration (final ~1000-fold dilution): 10 mM)", "values": [
      {"measurement": "NF-kB SEAP reporter activity", "setting": "RAW-Dual [2]; agonist: LPS (TLR4) 0.1 ug/mL", "result": 3.64},
      {"measurement": "NF-kB SEAP reporter activity", "setting": "RAW-Dual [2]; [6]", "result": 0.427},
      {"measurement": "NF-kB SEAP reporter activity", "setting": "RAW-Dual [2]; [7]", "result": 1.06},
      {"measurement": "NF-kB SEAP reporter activity", "setting": "RAW-Dual [2]; [8]", "result": 1.57}
    ]},
    {"compound": "COc1cc2ncc(-c3ccccc3)nc2cc1OC", "note": "(library stock concentration (final ~1000-fold dilution): 10 mM)", "values": [
      {"measurement": "NF-kB SEAP reporter activity", "setting": "RAW-Dual [3]; agonist: LPS (TLR4) 0.1 ug/mL", "result": 1.78},
      {"measurement": "NF-kB SEAP reporter activity", "setting": "RAW-Dual [3]; [6]", "result": 1.28},
      {"measurement": "NF-kB SEAP reporter activity", "setting": "RAW-Dual [3]; [7]", "result": 0.915},
      {"measurement": "NF-kB SEAP reporter activity", "setting": "RAW-Dual [3]; [8]", "result": 0.864}
    ]},
    {"compound": "COc1cc(OC)cc(N(CCNC(C)C)c2ccc3ncc(-c4cnn(C)c4)nc3c2)c1", "values": [
      {"measurement": "NF-kB SEAP reporter activity", "setting": "RAW-Dual [1]; [4]", "result": 1.76},
      {"measurement": "NF-kB SEAP reporter activity", "setting": "RAW-Dual [1]; [5]", "result": 2.21}
    ]},
    {"compound": "COc1cc2ncc(-c3ccccc3)nc2cc1OC", "values": [
      {"measurement": "NF-kB SEAP reporter activity", "setting": "RAW-Dual [1]; [9]", "result": 1.16},
      {"measurement": "NF-kB SEAP reporter activity", "setting": "RAW-Dual [1]; [10]", "result": 1.39}
    ]},
    {"compound": "Cn1cc(-c2ccc3ncc(Cc4ccc5ncccc5c4)n3n2)cn1", "note": "(library stock concentration (final ~1000-fold dilution): 10 mM)", "values": [
      {"measurement": "NF-kB SEAP reporter activity", "setting": "RAW-Dual [3]; agonist: LPS (TLR4) 0.1 ug/mL", "result": 1.88},
      {"measurement": "NF-kB SEAP reporter activity", "setting": "RAW-Dual [3]; [6]", "result": 1.35},
      {"measurement": "NF-kB SEAP reporter activity", "setting": "RAW-Dual [3]; [7]", "result": 1.31},
      {"measurement": "NF-kB SEAP reporter activity", "setting": "RAW-Dual [3]; [8]", "result": 1.47}
    ]},
    {"compound": "Cn1cc(-c2ccc3ncc(Cc4ccc5ncccc5c4)n3n2)cn1", "values": [
      {"measurement": "NF-kB SEAP reporter activity", "setting": "RAW-Dual [1]; [9]", "result": 1.37},
      {"measurement": "NF-kB SEAP reporter activity", "setting": "RAW-Dual [1]; [10]", "result": 1.23}
    ]},
    {"compound": "Br.COc1ccc2c3c1OC1CC(O)C=CC31CCN(C)C2", "note": "(stereo unspecified)", "values": [
      {"measurement": "NF-kB SEAP reporter activity", "setting": "RAW-Dual [1]; library stock concentration (final ~1000-fold dilution): 10 mM water, cytotoxicity flag (confluency mask): not cytotoxic, agonist: Imiquimod (TLR7) […]", "result": 0.936},
      {"measurement": "NF-kB SEAP reporter activity", "setting": "RAW-Dual [1]; library stock concentration (final ~1000-fold dilution): 10 mM water, cytotoxicity flag (confluency mask): not cytotoxic, agonist: MPLA (TLR4) […]", "result": 0.997}
    ]},
    {"compound": "Br.COc1ccc2c3c1OC1CC(O)C=CC31CCN(C)C2", "note": "(stereo unspecified) (library stock concentration (final ~1000-fold dilution): 10 mM water)", "values": [
      {"measurement": "NF-kB SEAP reporter activity", "setting": "RAW-Dual [3]; agonist: LPS (TLR4) 0.1 ug/mL", "result": 1.12},
      {"measurement": "NF-kB SEAP reporter activity", "setting": "RAW-Dual [3]; [6]", "result": 1.02},
      {"measurement": "NF-kB SEAP reporter activity", "setting": "RAW-Dual [3]; [7]", "result": 1.12},
      {"measurement": "NF-kB SEAP reporter activity", "setting": "RAW-Dual [3]; [8]", "result": 1.16}
    ]},
    {"compound": "CC(C)C(C(=O)O)N1C(=O)/C(=C/c2ccc(Br)cc2)SC1=S", "note": "(stereo unspecified)", "values": [
      {"measurement": "NF-kB SEAP reporter activity", "setting": "RAW-Dual [1]; [9]", "result": 0.992},
      {"measurement": "NF-kB SEAP reporter activity", "setting": "RAW-Dual [1]; [10]", "result": 1.01}
    ]},
    {"compound": "CC(C)C(C(=O)O)N1C(=O)/C(=C/c2ccc(Br)cc2)SC1=S", "note": "(stereo unspecified) (library stock concentration (final ~1000-fold dilution): 10 mM)", "values": [
      {"measurement": "NF-kB SEAP reporter activity", "setting": "RAW-Dual [3]; agonist: LPS (TLR4) 0.1 ug/mL", "result": 1.12},
      {"measurement": "NF-kB SEAP reporter activity", "setting": "RAW-Dual [3]; [6]", "result": 0.953},
      {"measurement": "NF-kB SEAP reporter activity", "setting": "RAW-Dual [3]; [7]", "result": 0.947},
      {"measurement": "NF-kB SEAP reporter activity", "setting": "RAW-Dual [3]; [8]", "result": 1.05}
    ]},
    {"compound": "CC1(C)C(C(=O)O)N2C(=O)CC2S1(=O)=O", "note": "(stereo unspecified) (library stock concentration (final ~1000-fold dilution): 10 mM)", "values": [
      {"measurement": "NF-kB SEAP reporter activity", "setting": "RAW-Dual [3]; agonist: LPS (TLR4) 0.1 ug/mL", "result": "1.04 and 0.881"},
      {"measurement": "NF-kB SEAP reporter activity", "setting": "RAW-Dual [3]; [6]", "result": "1.01 and 1.03"},
      {"measurement": "NF-kB SEAP reporter activity", "setting": "RAW-Dual [3]; [7]", "result": "0.96 and 1.14"},
      {"measurement": "NF-kB SEAP reporter activity", "setting": "RAW-Dual [3]; [8]", "result": "1.05 and 1.19"}
    ]},
    {"compound": "Cl.O=c1[nH]ccc2c(S(=O)(=O)N3CCCNCC3)cccc12", "note": "(library stock concentration (final ~1000-fold dilution): 10 mM)", "values": [
      {"measurement": "NF-kB SEAP reporter activity", "setting": "RAW-Dual [3]; agonist: LPS (TLR4) 0.1 ug/mL", "result": 1.22},
      {"measurement": "NF-kB SEAP reporter activity", "setting": "RAW-Dual [3]; [6]", "result": 0.968},
      {"measurement": "NF-kB SEAP reporter activity", "setting": "RAW-Dual [3]; [7]", "result": 1.05},
      {"measurement": "NF-kB SEAP reporter activity", "setting": "RAW-Dual [3]; [8]", "result": 1.23}
    ]},
    {"compound": "Cl.O=c1[nH]ccc2c(S(=O)(=O)N3CCCNCC3)cccc12", "values": [
      {"measurement": "NF-kB SEAP reporter activity", "setting": "RAW-Dual [1]; [9]", "result": 1},
      {"measurement": "NF-kB SEAP reporter activity", "setting": "RAW-Dual [1]; [10]", "result": 0.986}
    ]},
    {"compound": "COc1ccc(Cn2ccc3ccc(C(=O)NO)cc32)cc1", "note": "(library stock concentration (final ~1000-fold dilution): 10 mM)", "values": [
      {"measurement": "NF-kB SEAP reporter activity", "setting": "RAW-Dual [3]; agonist: LPS (TLR4) 0.1 ug/mL", "result": 0.996},
      {"measurement": "NF-kB SEAP reporter activity", "setting": "RAW-Dual [3]; [6]", "result": 0.62},
      {"measurement": "NF-kB SEAP reporter activity", "setting": "RAW-Dual [3]; [7]", "result": 0.788},
      {"measurement": "NF-kB SEAP reporter activity", "setting": "RAW-Dual [3]; [8]", "result": 0.588}
    ]}
  ]
}
